Unmarked numbers belong to inactive results. Inconclusive results are not listed. A call without a number means that no potency is given here. Calls of active or inactive are those of the source. Unless noted, calls come from the whole dose curve; as a rule, active = well fitted curve in the direction sought with a large enough effect in the repeat runs; inconclusive = weak or mixed curves; inactive = no such curve, though single readings can be large; an effect the other way counts as inactive or inconclusive.
Legend:
[1] = qHTS assay for small molecule disruptors of the mitochondrial membrane potential - cell viability (AID 720634; calls by dose curve;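 note: human HepG2 liver cancer cells; nearly all actives have a fitted effect of over 20% in size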)
In short: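 Measuring cytotoxicity alongside mitochondrial potential, the screen quantified ATP by luminescence in HepG2 cells after 1 hr compound incubation and a 30 min room-temperature CellTiter-Glo step.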

[2] = qHTS assay to test for compound auto fluorescence at 590 nm (red) in HepG2 cells (AID 720674)
In short: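 Fluorescence at 590 nm emission following 540 nm excitation was recorded from HepG2 wells one hour after compound transfer, with DMSO-only wells as vehicle and Rose Bengal sodium equivalency as the scale.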

[3] = qHTS assay to test for compound auto fluorescence at 535 nm (green) in HepG2 cells (AID 720675)
[4] = qHTS assay to test for compound auto fluorescence at 460 nm (blue) in HEK293 cells (AID 720678)
In short: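 HEK293 cells (2,000/well, medium with 10% dialyzed FBS) attached 4-5 hr, then exposed to compound overnight at 37C, 5% CO2. Blue fluorescence read at 405/460 nm, with triamterene as reference fluorophore.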

[5] = qHTS assay to test for compound auto fluorescence at 590 nm (red) in HEK293 cells (AID 720679)
In short: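 HEK293 cells (2,000/well, 10% dialyzed FBS) attached 4-5 hr, then dosed with compound or DMSO and incubated overnight at 37C, 5% CO2. Red fluorescence read at 540/590 nm, Rose Bengal sodium as reference fluorophore.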

[6] = qHTS assay to test for compound auto fluorescence at 535 nm (green) in HEK293 cells (AID 720680)
[7] = qHTS assay to test for compound auto fluorescence at 460 nm (blue) in HEK293 cell free culture (AID 720681)
In short: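 Compounds were added to cell-free DMEM with 10% FBS and fluorescence read directly. The blue channel used 405 nm excitation and 460 nm emission, with triamterene as the reference fluorophore.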

[8] = qHTS assay to test for compound auto fluorescence at 535 nm (green) in HEK293 cell free culture (AID 720682)
In short: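 Steps: dispense DMEM/10% FBS into empty wells; pin in compound or DMSO; measure fluorescence at 485/535 nm. Values are fluorescein equivalents.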

[9] = qHTS assay to test for compound auto fluorescence at 590 nm (red) in HEK293 cell free culture (AID 720683)
In short: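 Cell-free wells of DMEM with 10% FBS received compound, and intrinsic fluorescence was read at excitation/emission 540/590 nm. Values expressed as equivalence to Rose Bengal sodium.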

[10] = qHTS assay to test for compound auto fluorescence at 590 nm (red) in HepG2 cell free culture (AID 720684)
In short: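 Compounds are added to culture medium (MEM, 10% FBS) lacking cells, then fluorescence is read at excitation 540 nm, emission 590 nm, with Rose Bengal sodium as the equivalency standard.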

[11] = qHTS assay to test for compound auto fluorescence at 460 nm (blue) in HepG2 cell free culture (AID 720685)
In short: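 Compound (23 nL) or DMSO pinned into cell-free MEM with 10% FBS; blue fluorescence read at 405/460 nm excitation/emission, expressed as auto-fluorescence equivalency to triamterene.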

[12] = qHTS assay to test for compound auto fluorescence at 535 nm (green) in HepG2 cell free culture (AID 720686)
[13] = qHTS assay to test for compound auto fluorescence at 460 nm (blue) in HepG2 cells (AID 720687)
In short: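 HepG2 cells in MEM with 10% FBS, attached overnight at 37 C, were exposed to compound or DMSO for 1 hr at 37 C, 5% CO2. Blue fluorescence was read at 405/460 nm, with triamterene as reference fluorophore.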

[14] = qHTS assay for small molecule agonists of the p53 signaling pathway - cell viability (AID 651633; calls by dose curve;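 note: p53RE-bla HCT reporter cells with a stable beta-lactamase p53 reporter; nearly all actives have a fitted effect of over 30% in size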)
In short: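 p53RE-bla cells were treated with compound for 16 hours at 37 C. Cytotoxicity was then measured as CellTiter-Glo luminescence after 30 min at room temperature.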

[15] = qHTS assay for small molecules that induce genotoxicity in human embryonic kidney cells expressing luciferase-tagged ATAD5 - cell viability (AID 651634; calls by dose curve; note: nearly all actives have a fitted effect of over 25% in size)
In short: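 Seeding of 2,000 HEK293T ATAD5-luciferase cells per well preceded pin-tool compound transfer. Plates sat 15.5 hr at 37C under 5% CO2, then fluorescence was read after 30 min with CellTiter-Fluor.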

[16] = qHTS assay for small molecule disruptors of the mitochondrial membrane potential (AID 720635); note: potency is the fitted concentration of half-maximal effect
In short: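 HepG2 cells exposed to compound 1 hr at 37C, then Mito-MPS dye 30 min. Ratio read of aggregate (540/590 nm) versus monomer (490/535 nm) fluorescence.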

[17] = qHTS assay for small molecules that induce genotoxicity in human embryonic kidney cells expressing luciferase-tagged ATAD5 (AID 651632); note: nearly all actives have a fitted effect of over 15% in size
In short: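 Reporter cells (HEK293T) express luciferase-tagged ATAD5, a protein that accumulates after DNA damage. Treat 16 hr at 37C/5% CO2, add Amplite, wait 30 min at RT, and read luminescence.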

[18] = molecular target: Glucocorticoid receptor (Homo sapiens) (UniProt P04150); test: qHTS assay to identify small molecule agonists of the glucocorticoid receptor (GR) signaling pathway (AID 720691; active = well fitted activation curve with a large enough effect in the signal ratio in the repeat runs, not every such curve was filed as active; the % refers to the signal ratio); details: GR-bla HeLa, beta-lactamase reporter ratio, 18 h; activation: at 62.4 µM (top of the series)
Chain of Glucocorticoid receptor (Homo sapiens) (P04150 whole entry, looked up): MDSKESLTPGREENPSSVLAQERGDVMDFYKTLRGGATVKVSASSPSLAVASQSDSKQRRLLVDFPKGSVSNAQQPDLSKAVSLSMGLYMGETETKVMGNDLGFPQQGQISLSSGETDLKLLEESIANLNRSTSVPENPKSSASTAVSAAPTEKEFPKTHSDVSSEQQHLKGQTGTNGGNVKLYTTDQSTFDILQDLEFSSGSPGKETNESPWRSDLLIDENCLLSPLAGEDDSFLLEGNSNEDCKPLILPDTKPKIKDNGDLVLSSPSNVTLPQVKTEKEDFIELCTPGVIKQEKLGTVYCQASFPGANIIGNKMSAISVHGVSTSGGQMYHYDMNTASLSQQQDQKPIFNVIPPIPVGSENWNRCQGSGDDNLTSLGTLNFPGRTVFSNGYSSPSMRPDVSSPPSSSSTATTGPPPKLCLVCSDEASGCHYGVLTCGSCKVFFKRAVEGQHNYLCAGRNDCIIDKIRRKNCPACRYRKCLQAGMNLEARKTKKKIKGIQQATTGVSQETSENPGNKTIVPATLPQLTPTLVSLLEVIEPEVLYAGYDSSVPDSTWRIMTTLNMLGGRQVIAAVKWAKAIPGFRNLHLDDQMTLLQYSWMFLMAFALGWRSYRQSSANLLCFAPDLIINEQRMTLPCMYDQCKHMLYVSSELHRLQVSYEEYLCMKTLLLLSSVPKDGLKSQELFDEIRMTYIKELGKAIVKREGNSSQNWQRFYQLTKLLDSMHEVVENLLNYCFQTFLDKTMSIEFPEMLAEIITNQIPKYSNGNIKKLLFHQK
In short: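 Reporter read-out: fluorescence intensity following 2 h room-temperature LiveBLAzer B/G FRET substrate loading. Prior step: GR-bla HeLa cells held 4 h, then treated 18 h at 37 C.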

[19] = molecular target: Glucocorticoid receptor (Homo sapiens) (UniProt P04150); test: qHTS assay to identify small molecule antagonists of the glucocorticoid receptor (GR) signaling pathway (AID 720692; active = well fitted inhibition curve with a large enough effect in the signal ratio in the repeat runs, not every such curve was filed as active; the % refers to the signal ratio)
In short: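 Dexamethasone (5 nM final) stimulated a stably integrated GRE-beta-lactamase reporter in HeLa cells during 18 h co-incubation with compounds; signal was quantified as fluorescence intensity of B/G FRET substrate after 2 h.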

Row | Compound | Potency [1] | outcome [2] | Potency [3] | Potency [4] | outcome [5] | outcome [6] | Potency [7] | outcome [8] | outcome [9] | outcome [10] | Potency [11] | Potency [12] | Potency [13] | Potency [14] | Potency [15] | Potency [16] | Potency [17] | Potency [18] | Potency [19]
1 | O.O.O.O.O.O.O.O=S(=O)([O-])[O-].[Co+2] | inactive | inactive | inactive | inactive | inactive | inactive | inactive | inactive | inactive | inactive | inactive | inactive | inactive |  |  |  |  |  | 
2 | CN(C)c1ccc(N)cc1 | inactive | inactive | inactive | inactive |  | inactive |  | inactive | inactive | inactive | inactive | inactive | inactive | inactive | inactive | 8.42 µM (active) |  |  | 
3 | CCc1cccc(C)c1N(C(=O)CCl)[C@@H](C)COC |  | inactive |  | inactive | inactive | inactive | inactive | inactive | inactive | inactive | inactive | inactive | inactive |  | inactive |  | inactive |  | 
4 | C#CCC1=C(C)C(OC(=O)C2C(C=C(C)C)C2(C)C)CC1=O (stereo not given) |  | inactive | inactive | inactive | inactive | inactive | inactive | inactive | inactive | inactive | inactive | inactive | inactive |  | inactive | 60.7 µM (active) | inactive |  | 
5 | Cc1ccc2cc3c(ccc4ccccc43)c3c2c1CC3 |  | inactive | inactive | inactive | inactive | inactive | inactive | inactive | inactive | inactive | inactive | inactive | inactive |  | inactive | 12.2 µM (active) | inactive | inactive | 
6 | O=C(N[C@@H]1N=C(c2ccccc2F)c2cccc3c2N(CC3)C1=O)c1cc2ccccc2[nH]1 | inactive | inactive | inactive | inactive | inactive | inactive | inactive | inactive |  | inactive | inactive | inactive | inactive | inactive | inactive | 8.41 µM (active) |  |  | 
7 | N#CSCc1ccccc1 | inactive | inactive | inactive | inactive | inactive | inactive | inactive | inactive |  | inactive | inactive | inactive | inactive | inactive | inactive |  |  | inactive | 
8 | O=[N+]([O-])[O-].[Tl+] |  | inactive | inactive | inactive | inactive | inactive | inactive | inactive | inactive | inactive | inactive | inactive | inactive |  | inactive |  |  | inactive | 
9 | CNN | inactive | inactive | inactive | inactive | inactive | inactive | inactive | inactive | inactive | inactive | inactive | inactive | inactive | inactive | inactive | inactive |  |  | 
10 | Oc1cc(Cl)c(Cl)c(Cl)c1Cl |  | inactive | inactive | inactive |  | inactive | inactive | inactive | inactive | inactive | inactive | inactive | inactive |  | inactive |  | inactive |  | 
11 | CSSC |  | inactive | inactive | inactive | inactive | inactive | inactive | inactive | inactive | inactive | inactive | inactive | inactive | inactive |  |  |  |  | 
12 | CCO/N=C(\CC)C1=C(O)CC(c2c(C)cc(C)cc2C)CC1=O (stereo not given) | inactive | inactive | inactive | inactive | inactive | inactive |  | inactive | inactive | inactive | inactive | inactive | inactive | inactive | inactive | 12.2 µM (active) |  | inactive | 
13 | CC(=O)[O-].CC(=O)[O-].CC(=O)[O-].[Cr+3] |  | inactive | inactive | inactive | inactive | inactive | inactive | inactive | inactive | inactive | inactive | inactive | inactive | inactive | inactive |  |  |  | 
14 | CC(Cc1ccc(O)cc1)NCC(O)c1cc(O)cc(O)c1 (stereo not given) | inactive | inactive | inactive | inactive | inactive | inactive | inactive | inactive | inactive | inactive | inactive | inactive | inactive |  | inactive | inactive |  | inactive | inactive
15 | [Cl-].[Cl-].[Cl-].[Yb+3] |  | inactive | inactive | inactive | inactive | inactive | inactive | inactive | inactive | inactive | inactive | inactive | inactive |  | inactive |  |  |  | 
16 | CC(=O)[O-].CC(=O)[O-].O.O.[Zn+2] |  | inactive | inactive | inactive | inactive | inactive | inactive | inactive | inactive | inactive | inactive | inactive | inactive | inactive | inactive |  |  |  | 
17 | CCCCn1cc[n+](C)c1.[Cl][Fe-]([Cl])([Cl])[Cl] | inactive | inactive |  | inactive | inactive | inactive | inactive | inactive | inactive | inactive | inactive | inactive | inactive |  | inactive | inactive |  |  | 
18 | S=C=NCCc1ccccc1 | inactive | inactive | inactive | inactive | inactive | inactive | inactive | inactive | inactive | inactive | inactive | inactive | inactive | inactive |  | 38.6 µM (active) |  | inactive | 
19 | CO/N=C(/C1=NOCCO1)c1ccccc1Oc1ncnc(Oc2ccccc2Cl)c1F |  | inactive |  | inactive | inactive | inactive | inactive | inactive |  | inactive | inactive | inactive | inactive |  | inactive | 54.4 µM (active) | inactive | inactive | 
20 | [C-]1=CC=CC1.[Cl][Zr+2][Cl].c1cc[cH-]c1 | inactive | inactive | inactive |  |  | inactive |  | inactive | inactive | inactive |  | inactive |  | inactive | inactive |  |  |  | 

— PubChem BioAssay (Tox21)
